The results in this text go back to PubChem BioAssay AID463173 (ICCB-Longwood Screening Facility, Harvard Medical School, 2010).

Screen size: about 52,000 compounds; about 1,700 (3.3%) were called active. The entries come from a sample that favours actives as a whole. A number with no mark means an inactive call. Rule as the data show it: active = survival mostly below about 52% (no sharp cut-off); inactive = mostly above about 56%.

The subject of the experiment is Wild type. The experiment can be described thus: S. aureus survival, RN4220 and DeltatarO strains – OD600, teichoic acid synthesis inhibitors, primary screen (AID 463173). The following applies: S. aureus RN4220 wild type/DeltatarO growth, OD600, 18 h, stronger effect = lower value, screened at 18.75 µg/mL (by protocol).
Turning to `CC1(C(=O)O)CCC(C(=O)N2CCCCC2)C1(C)C` (stereo not given), the survival is 106%. The result for `Cc1ccc(OCC(=O)Nc2ccccc2C(=O)OCc2cc(=O)n3c(C)csc3n2)cc1` reads 72%. For the compound `COc1ccc(-c2nc3ccccc3o2)cc1NC(=O)c1cc(Br)ccc1OC`, the survival was 66%. To `CC(=O)c1ccc(OC(=O)c2c(-c3ccccc3Cl)noc2C)cc1` belongs 56%; to `Cc1ccc(NC(=O)Cn2c(=O)n(Cc3ccccc3)c(=O)c3sc4ccccc4c32)cc1`, 93%. With `CCc1ccc2ncc3c(-c4ccc(C)cc4)nn(CC(=O)NCc4ccccc4)c3c2c1`, the survival was 65%.

Regarding `CC(C)c1ccc(S(=O)(=O)c2nnn3c2nc(N2CCCC2)c2sccc23)cc1`, the survival is 89%. To `Cc1cccc(N2CCN(C(=O)CCS(=O)(=O)c3ccc4c(c3)CC(=O)N4C)CC2C)c1` (stereo not given) belongs -4% (active); to `COc1ccc(CNS(=O)(=O)c2cc(Br)cc3c2N(C(C)=O)C(C)C3)cc1` (stereo not given), 138%; to `Cc1ccc(CCNC(=O)Cn2ncc3c([nH]c4ccccc43)c2=O)cc1`, 66%. To `Cc1cccc(NC(=O)CSc2nc3n[nH]c(C)c3c(=N)n2-c2cccc(Cl)c2)c1` belongs 14% (active); to `O=C(NCc1ccccc1Cl)c1nnc(Cc2ccc(Cl)cc2)o1`, 85%. To `O=C(CSc1c2c(nc3ccc(Cl)cc13)CCCC2)N1CCN(c2ccc(Cl)cc2)CC1` belongs 53%.

On to `CC1CCCCN1C(=O)CSc1nc(C2CC2)nc2ccccc12` (stereo not given), for which the survival was 110%. The result for `CCC(CC)C(=O)N1CCN(Cc2ccccc2)CC1` reads 108%; that for `CC(C)COc1ccc(C(=O)N2CCC(c3nc4ccccc4s3)CC2)cc1`, 42%; that for `CCN(C(=O)Cn1c(C(=O)OC)cc2oc3ccccc3c21)c1cccc(C)c1`, 24% (active). To `CCOC(=O)c1sc(NC(=O)c2cc3nc(-c4ccccc4)cc(C(F)(F)F)n3n2)c(C(=O)OCC)c1C` belongs 63%; to `CCSc1nc2sc3c(c2c(=O)n1-c1ccc(C)c(Cl)c1)CCN(C(C)=O)C3`, 70%.

Take `Cn1nc(C(=O)N2CCN(c3cccc(Cl)c3)CC2)c2c1-c1ccccc1S(=O)(=O)C2`: the survival was 46%.

Turning to `COc1ccc(-c2nsc(NC(=O)C(C)Oc3ccc(Cl)c(C)c3)n2)cc1` (stereo not given), the survival is 67%. For `CCOC(=O)c1c(NC(=O)CCCOc2ccc(Cl)cc2)sc2c1CCC2`, the survival is 20%.

Consider `Cc1cc(C)n(-c2nc3ccccc3nc2Nc2ccc(Cl)c(C(=O)OC(C)C)c2)n1`, for which the survival is 84%. The result for `CCCn1c(-c2cccc(Br)c2)nc2ccccc21` reads 3% (active); that for `N#Cc1ccccc1NC(=O)C(=O)NCC(c1cccnc1)N1CCN(c2ccccc2)CC1` (stereo not given), 99%; that for `CCCN(CCC)CC(O)Cn1cc(/C=C/C(=O)c2ccc(OC)cc2)c2ccccc21` (stereo not given), 1% (active). To `CCCc1nc2ccccc2n1CC(O)COc1ccccc1` (stereo not given) belongs 103%; to `CCCS(=O)(=O)NCCc1sc2nc(-c3ccc(Cl)cc3)nn2c1C`, 81%; to `COc1ccccc1NC(=O)c1c(C)cc(C)nc1SCC(=O)Nc1ccc(C)c(C)c1`, 81%.

For `CCc1ccc(NC(=O)Cn2c(=O)n(Cc3ccco3)c(=O)c3oc4ccccc4c32)cc1`, the survival is 87%.

On to `COc1cccc(-c2ccc3c(N)c(C(=O)c4ccc(F)cc4)sc3n2)c1`, for which the survival was 10% (active). Consider `O=C(CSc1nc2ccccc2n1Cc1ccccc1F)NCc1ccccc1`, for which the survival is 99%. For `CCNC(=O)c1cc2n(n1)CCCN(Cc1ccc(C)cc1)C2=O`, the survival was 22%. The result for `COc1cc(Cl)c(C)cc1NC(=O)c1nn(-c2ccc(C)cc2)c(=O)n(C)c1=O` reads 66%; that for `Cc1cccc(Cc2c(C)nc3nc(SCc4ccccc4Cl)nn3c2C)c1`, -5% (active). To `COc1c(C)cccc1C(=O)Nc1ccc(Cl)c(-c2nc3cc(C)ccc3o2)c1` belongs -6% (active). To `O=C(NCC1CCN(Cc2cccc(Cl)c2)CC1)Nc1cc(Cl)ccc1Cl` belongs -1% (active); to `COc1ccc(-c2nc3ccccc3n2Cc2ccc(Cl)cc2)cc1`, 4% (active); to `Cc1ccc(N2CC(c3nc4ccccc4n3CCC3CCCCC3)CC2=O)cc1` (stereo not given), 80%.

`CCn1c(Cc2ccccc2)nnc1SCC(=O)N1CCCCC1C` (stereo not given): the survival is 116%. The result for `Cc1cccn2c(=O)c3cc(C(=O)Nc4ccc(Cl)c(Cl)c4)sc3nc12` reads 71%; that for `CCCCN(C)CC(O)Cn1cc(/C=C/C(=O)c2ccc(Br)cc2)c2ccccc21` (stereo not given), 15% (active).

Turning to `CC(C)(C)c1ccc(Oc2ccc(NC(=O)CCC(=O)OCC(=O)c3ccccc3)cc2)cc1`, the survival was 86%.

On to `CCOc1ccc(CCNC(=O)Cn2nnc(-c3ccccc3)n2)cc1OCC`, for which the survival was 98%.

As for `CCCCS(=O)(=O)c1oc(-c2ccc(F)cc2)nc1S(=O)(=O)c1ccccc1`, the survival was 7% (active). The result for `O=C(Nc1ccc(F)c(Cl)c1)C1CCN(S(=O)(=O)c2ccc3c(c2)CCCN3C(=O)C2CCC2)CC1` reads 67%; that for `O=C(Nc1ccc(NC(=O)c2cccs2)cc1)c1ccc(Cl)cc1`, 81%. To `COc1ccc(-c2nc3c(c(SCC(=O)Nc4ccccc4F)n2)Cc2cc(C)ccc2O3)cc1` belongs 80%.

For the compound `Cc1cc(C)nc(SC2=CS(=O)(=O)c3ccccc32)n1`, the survival was 99%. Consider `Cc1cc(C)cc(NS(=O)(=O)c2ccc3[nH]cc(C(=O)NCc4ccccc4Cl)c(=O)c3c2)c1`, for which the survival is 111%. The result for `COc1ccccc1N1CCN(c2nc(-c3ccc(C)cc3)nc3ccccc23)CC1` reads 72%; that for `CONc1nc(NC(C)(C)C)nc(OCC#N)n1`, 102%; that for `NNC(=O)CCC(=O)Nc1ccccc1`, 112%. The result for `COc1cc2c(cc1NC(=O)C(C)Oc1ccccc1)oc1ccccc12` (stereo not given) reads 1% (active); that for `COc1ccc(N2CCN(C(=O)c3cc(-c4ccc(C)c(F)c4)on3)CC2)cc1`, 106%.

In the case of `COc1cccc(CNC(=O)CN2C(=O)COc3ccc(S(=O)(=O)N4CCCCC4)cc32)c1`, the survival is 100%.

For the compound `CCOC(=O)c1sc2cccc(F)c2c1S(=O)(=O)NCc1ccccc1Cl`, the survival is 130%. Consider `Cc1ccccc1Cn1c(=O)n(Cc2ccc(Cl)cc2)c(=O)c2cccnc21`, for which the survival was 82%. The result for `CCn1c(SC)nnc1C1CCCN(C(=O)c2ccccc2-c2ccccc2)C1` (stereo not given) reads 120%; that for `CCOc1ccc(NCc2n[nH]c(=S)n2-c2ccc(C)cc2)cc1`, 122%. To `CCOc1ccc(CCNC(=O)c2ccc3c(c2)N(Cc2ccccc2F)C(=O)c2ccccc2S3=O)cc1OCC` (stereo not given) belongs 84%; to `Cc1cccc(-c2noc(CSc3nc(-c4ccc(F)cc4)cc(=O)[nH]3)n2)c1`, 82%.

On to `CCOc1ccc(C(=O)NCCc2sc(-c3ccc(F)cc3)nc2C)cc1`, for which the survival is 97%. The result for `O=C(Oc1ccccc1-c1nc(-c2ccccc2)no1)c1ccccc1` reads 100%. The result for `COc1ccc(-c2cc(C(F)(F)F)nc(SCCC(=O)Nc3cccc(O)c3)n2)cc1` reads 80%. `COc1ccc(-c2nc(CSCC(=O)N3CCN(c4ccc(OC)cc4)CC3)c(C)o2)cc1`: the survival was 81%. The result for `COc1ccc(C(=O)Nc2ccc3nc(N4CCC(C)CC4)cc(C)c3c2)cc1` reads 86%; that for `CN(c1ncnc2onc(-c3cccc(Cl)c3)c12)C1CCCCC1`, -1% (active). For the compound `Cc1cccc(C)c1OCCCn1c(CCNC(=O)C2CCCCC2)nc2ccccc21`, the survival was 28% (active). Turning to `Cc1ccc(C(=O)CC2(O)C(=O)N(Cc3ccccc3F)c3ccccc32)cc1` (stereo not given), the survival was 71%. The result for `COCCNC(=O)Cn1cc(/C=C(\C#N)C(N)=O)c2ccccc21` reads 114%; that for `S=c1n(-c2ccccc2)cnn1CN1CCCCC1`, 96%. To `O=C(N/N=C1/SCC(=O)N1Cc1ccco1)c1ccccc1F` belongs 97%; to `CC1CCCCN1CC(=O)N1CCN(C(=O)CN2CCCCC2C)CC1` (stereo not given), 106%. The result for `Cc1ccc(Cl)cc1NC(=O)C(NS(=O)(=O)c1ccc2c(c1)CCC(=O)N2)c1ccccc1` (stereo not given) reads 70%; that for `Cc1ccc(Cn2cc(S(=O)(=O)c3cccc(Cl)c3)c(=O)c3cc(F)c(N4CCOCC4)cc32)cc1`, 87%.

With `Cc1ccc(OCc2nc3ccccc3n2Cc2ccccc2Cl)cc1`, the survival is 7% (active). For `COc1ccc(-n2c(-c3ccco3)nc3c(cnn3-c3ccc(Cl)cc3)c2=O)cc1`, the survival was 90%. The result for `O=C(O)c1cccc(NC(=O)c2cccc(S(=O)(=O)Nc3cccc(F)c3)c2)c1` reads 169%; that for `Cc1ccc(C(=O)Nc2c(C(=O)NC(C)(C)C)oc3ccccc23)cc1`, 0% (active).

In the case of `COc1ccc(CCNC(=O)CCc2c(C)c3cc4c(C)coc4cc3oc2=O)cc1`, the survival is 90%. The result for `Cc1ccccc1Nc1sc(C(=O)c2ccc(F)cc2)c(N)c1C(=O)NCCc1ccccc1` reads 55%; that for `COc1ccc(CC(=O)Nc2ccc(-c3nc4ccccc4s3)c(C)c2)cc1`, 69%; that for `CS(=O)(=O)c1ccc(-c2nnc(NC(=O)c3ccc4c(c3)OCCO4)o2)cc1`, 75%. To `COC(=O)c1cc2sc(C)cc2n1Cc1ccc(Br)cc1F` belongs 76%; to `Cn1c(SCCN2CCCC2)nnc1-c1ccncc1`, 112%. The result for `CCOc1ccc(C2CC(=O)Nc3c2c(=O)[nH]c2ncnn32)cc1` (stereo not given) reads 68%; that for `C#CCSc1nc(-c2ccccc2)cc(-c2ccccc2)c1C#N`, 70%; that for `Cc1ccc(Cl)cc1NC(=O)c1ccc(-c2nc(CSc3ccccc3)c(C)o2)cc1`, 55%. As to `Cc1cccc(N2CCN(S(=O)(=O)c3ccc4c(c3)CCCN4C(=O)C3CCC3)CC2)c1C`, the survival is 86%. To `Cc1c(C(=O)Nc2cccc(C(F)(F)F)c2)sc2nc[nH]c(=O)c12` belongs 73%.

As to `Cc1ccc2c(=O)c(C(=O)c3ccccc3)cn(CC(=O)Nc3ccccc3C)c2n1`, the survival is 65%. The result for `Cc1ccc2nc(Cl)c3cc(C(=O)NC4CCCCCC4)sc3c2c1` reads 119%. The result for `Cc1ccc2nc(N3CCN(c4ccc(F)cc4)CC3)c3nnnn3c2c1` reads 14% (active); that for `Cc1oc(-c2cccc(Cl)c2)nc1CN1CCCC(C(=O)NCc2ccc(Cl)cc2)C1` (stereo not given), -1% (active).
